Measured values: PubChem BioAssay (EPA / NIEHS)
Records with an inconclusive call do not appear. The source made the active and inactive calls. The calls were made as follows, unless noted: active = hit-call score of the fitted dose curve at least 0.9, where 1 is the maximum; inactive = score below 0.9.

Experiments:
[1] = target: Retinoic acid receptor alpha (Homo sapiens) (UniProt P10276); experiment: ATG_DR5_RAR_CIS: Attagene CIS-FACTORIAL HepG2 Assay for human Retinoic Acid Receptor Alpha (RARE), DR5 submotif (AID 2282934); settings: HepG2 Attagene cis-factorial RARE DR5 reporter, mRNA; actives raise or lower the signal
In short: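 HepG2 cells transiently transfected with multiplexed reporter units; DR5 cis-element drives reporter through endogenous transcription factors. After 24 h dosing, reporter mRNA quantified by RT-PCR, fluorescent labeling, HpaI digestion and capillary electrophoresis; bidirectional fitting versus DMSO.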

[2] = target: Hepatocyte nuclear factor 3-beta (Homo sapiens) (UniProt Q9Y261); experiment: ATG_FoxA2_CIS: Attagene CIS-FACTORIAL HepG2 Assay for human Forkhead box A2 (FOXA2) (AID 2282942); settings: HepG2 cis-reporter transcription factor activity, 24 h; actives raise or lower the signal
In short: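 HepG2 cells transiently transfected with multiple cis-regulated reporter transcription units, dosed for 24 h. Reporter mRNA measured by RT-PCR, 6-FAM labelling, HpaI digestion and capillary electrophoresis; bidirectional fitting against DMSO baseline.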

[3] = ATG_PBREM_CIS: Attagene CIS-FACTORIAL HepG2 Assay for human Phenobarbital-responsive Enhancer Module (PBREM) (AID 2282955); settings: HepG2 PBREM cis-reporter, Attagene multiplexed transcription; actives raise or lower the signal
In short: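 HepG2 cells transiently transfected with multiple cis-regulated reporter transcription units; endogenous factor activity at the PBREM element measured as reporter mRNA 24 h after dosing, via RT-PCR and capillary electrophoresis of fluorescent fragments; bidirectional fitting versus DMSO.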

[4] = ATG_RORE_CIS: Attagene CIS-FACTORIAL HepG2 Assay for human RAR-related Orphan Receptor Element (RORE) (AID 2282959); settings: HepG2 Attagene cis-factorial RORE reporter, mRNA; actives raise or lower the signal
In short: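 HepG2 cells transiently transfected with multiple cis-element reporter transcription units, exposed to chemical for 24 h. Reporter mRNA quantified by RT-PCR, 6-FAM primer-extension labeling, HpaI digestion and capillary electrophoresis; bidirectional fit versus DMSO baseline.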

[5] = target: Hepatocyte nuclear factor 4-alpha (Homo sapiens) (UniProt P41235); experiment: ATG_HNF4a_TRANS: Attagene TRANS-FACTORIAL HepG2 Assay for human Hepatocyte Nuclear Factor 4 alpha (HNF4a) (AID 2282982; active = hit-call score of the fitted dose curve at least 0.9, where 1 is the maximum); settings: HepG2 HNF4a transactivation reporter, mRNA readout
In short: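 Transient MRTU transfection of HepG2, 24 h dosing. Readout: reporter mRNA via RT-PCR + capillary electrophoresis, fluorescence; activity fit upward relative to DMSO control.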

[6] = target: human Peroxisome Proliferator-activated Receptor alpha (PPARa), PPARA (gene 5465) (UniProt Q07869); experiment: ATG_PPARa_TRANS: Attagene TRANS-FACTORIAL HepG2 Assay for human Peroxisome Proliferator-activated Receptor alpha (PPARa) (AID 2283001; active = hit-call score of the fitted dose curve at least 0.9, where 1 is the maximum)
In short: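 Transient HepG2 transfection, GAL4-UAS reporters, NR-Gal4 chimeras; 24 h compound exposure. Readout: reporter transcripts by RT-PCR, 6-FAM primer extension, HpaI digest, capillary electrophoresis. Positive direction vs DMSO baseline.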

[7] = target: Cellular tumor antigen p53 (Homo sapiens) (UniProt P04637); experiment: TOX21_p53_BLA_p3_ratio: Tox21 HCT-116 p53 Agonism Beta-lactamase Assay, Ratio, Phase 3 (AID 2283596; active = hit-call score of the fitted dose curve at least 0.9, where 1 is the maximum)
In short: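 Cells were seeded at 4000/well, rested 5 h at 37C, then dosed with DMSO compound solutions (217-fold dilution) for 16 h. CCF4-AM substrate was loaded for 2 h at room temperature, and the 460/530 nm emission ratio was fitted for gain of signal versus DMSO.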

[8] = target: Cellular tumor antigen p53 (Homo sapiens) (UniProt P04637); experiment: TOX21_p53_BLA_p5_ratio: Tox21 HCT-116 p53 Agonism Beta-lactamase Assay, Ratio, Phase 5 (AID 2283599; active = hit-call score of the fitted dose curve at least 0.9, where 1 is the maximum)
In short: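 HCT-116 p53-bla cells (4000/well) plated 5 h, dosed with compound (217-fold DMSO dilution) for 16 h at 37 C; CCF4-AM substrate 2 h at room temperature. Activity is the 460/530 nm emission ratio (405 nm excitation), fitted in gain-of-signal direction versus DMSO.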

[9] = TOX21_p53_BLA_p5_viability: Viability Assessment in the Tox21 HCT-116 p53 Agonism Beta-lactamase Assay, Phase 5 (AID 2283600; active = hit-call score of the fitted dose curve at least 0.9, where 1 is the maximum)
In short: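 Viability is taken from cellular ATP content, measured by luciferase luminescence in the same wells after the beta-lactamase ratio read. Cells are seeded at 4000 per well and exposed to DMSO-dissolved compounds, diluted 217-fold, for 16 h.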

[10] = target: Cellular tumor antigen p53 (Homo sapiens) (UniProt P04637); experiment: TOX21_p53_BLA_p4_ratio: Tox21 HCT-116 p53 Agonism Beta-lactamase Assay, Ratio, Phase 4 (AID 2283601; active = hit-call score of the fitted dose curve at least 0.9, where 1 is the maximum)
In short: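 HCT-116 p53 beta-lactamase reporter cells (4000/well) preincubated 5 h, then compound (217-fold dilution of DMSO stock) for 16 h at 37C. CCF4-AM substrate added 2 h at room temperature; 460/530 nm emission ratio fitted upward versus DMSO.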

[11] = ATG_GLI_CIS: Attagene CIS-FACTORIAL HepG2 Assay for human Zinc Finger Protein GLI1 (AID 2282945); settings: HepG2, Attagene cis-factorial reporter mRNA, GLI element; actives raise or lower the signal
In short: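 Transiently transfected HepG2 cells report endogenous transcription factor activity via cis-element-driven reporter units. After 24 h compound exposure, reporter mRNA was measured by RT-PCR with capillary electrophoresis; bidirectional fitting against DMSO baseline.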

[12] = ATG_GRE_CIS: Attagene CIS-FACTORIAL HepG2 Assay for human Glucocorticoid Response Elements (GRE) (AID 2282947); settings: HepG2 GRE cis-reporter, Attagene multiplex mRNA; actives raise or lower the signal
In short: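 Read-out: fluorescent reporter-transcript fragments separated by capillary electrophoresis after RT-PCR. Transiently transfected HepG2 cells carrying cis-element-driven reporter units were dosed for 24 h; gain or loss of signal fitted against DMSO control.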

[13] = ATG_M_32_CIS: Attagene CIS-FACTORIAL HepG2 Assay for M32 Transcription Factor (Internal Marker) (AID 2282949); settings: HepG2 Attagene cis-factorial M32 reporter, mRNA; actives raise or lower the signal;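 also: background control marker of the multiplexed CIS panel rather than a real target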
In short: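 Transient MRTU transfection of HepG2; 24 h compound treatment; TriZol RNA, oligo(dT) RT, reporter PCR, 6-FAM primer extension, HpaI cut, CE. Gain/loss of signal vs DMSO.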

[14] = ATG_MRE_CIS: Attagene CIS-FACTORIAL HepG2 Assay for human Metal Responsive Element (MRE) (AID 2282954); settings: HepG2 MRE cis-reporter transcription, Attagene multiplex; actives raise or lower the signal
In short: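 RT-PCR/capillary electrophoresis readout of reporter mRNA, 24 h post-dosing, in HepG2 cells transfected with multiplexed cis-regulated reporter constructs. Gain or loss of signal fitted bidirectionally against DMSO baseline.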

[15] = target: Nuclear respiratory factor 1 (Homo sapiens) (UniProt Q16656); experiment: ATG_NRF1_CIS: Attagene CIS-FACTORIAL HepG2 Assay for human Nuclear Respiratory Factor 1 (NRF1) Orphan Gene (AID 2282987); settings: HepG2 NRF1 cis-element reporter, Attagene multiplex; actives raise or lower the signal
In short: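 HepG2 cells transiently transfected with multiple reporter transcription units under cis-regulatory promoter control, so endogenous transcription-factor activity is read. After 24 h compound exposure, reporter mRNA quantified by RT-PCR, fluorescent labelling, HpaI digestion and capillary electrophoresis; bidirectional fitting versus DMSO.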

[16] = target: Retinoic acid receptor RXR-alpha (Homo sapiens) (UniProt P19793); experiment: ATG_RXRa_TRANS: Attagene TRANS-FACTORIAL HepG2 Assay for human Retinoid X Receptor alpha (RXRa) (AID 2283012; active = hit-call score of the fitted dose curve at least 0.9, where 1 is the maximum)
In short: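 Read-out: fluorescent reporter-transcript fragments quantified by capillary electrophoresis after RT-PCR. Transiently transfected HepG2 cells carrying GAL4-UAS reporters and NR-GAL4 chimeras were exposed to chemical for 24 h; activity scored as increase over DMSO.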

[17] = target: human Retinoid X Receptor beta (RXRb), RXRB (gene 6257) (UniProt P28702); experiment: ATG_RXRb_TRANS: Attagene TRANS-FACTORIAL HepG2 Assay for human Retinoid X Receptor beta (RXRb) (AID 2283013; active = hit-call score of the fitted dose curve at least 0.9, where 1 is the maximum)
In short: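 Read-out: reporter mRNA induction via RT-PCR plus capillary electrophoresis fluorescence, analysed as signal increase relative to DMSO. Cells were human HepG2, transiently transfected with GAL4-UAS reporter constructs and chimeric receptor-Gal4 fusions, dosed for 24 h.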

[18] = TOX21_p53_BLA_p2_viability: Viability Assessment in the Tox21 HCT-116 p53 Agonism Beta-lactamase Assay, Phase 2 (AID 2283591; active = hit-call score of the fitted dose curve at least 0.9, where 1 is the maximum;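 also: compound exposure lasted 16 h at 37 °C; actives lower the ATP signal meaning cytotoxicity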)
In short: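 HCT116 p53-bla cells, 4000/well, dosed after 5 h plating (217-fold dilution of DMSO stocks) and incubated 16 h at 37C. Viability taken as cellular ATP by CellTiter-Glo luminescence after 30 min RT; signal loss marks cytotoxicity.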

[19] = ATG_M_32_TRANS: Attagene TRANS-FACTORIAL HepG2 Assay for M32 Transcription Factor (Internal Marker) (AID 2282984; active = hit-call score of the fitted dose curve at least 0.9, where 1 is the maximum;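 also: transcript level of a background control reporter unit measured by RT-PCR and capillary electrophoresis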); settings: HepG2 Attagene TRANS M32 internal marker reporter
In short: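 Read-out: fluorescent reporter cDNA fragments resolved by capillary electrophoresis after RT-PCR of total RNA. Transfected HepG2 cells were exposed to chemical for 24 h. Activity scored in the positive direction relative to DMSO.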

[20] = ATG_NF_kB_CIS: Attagene CIS-FACTORIAL HepG2 Assay for human Nuclear Factor Kappa B (NF-kB) (AID 2282991); settings: HepG2 Attagene cis-factorial NF-kB reporter mRNA; actives raise or lower the signal
In short: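 HepG2 cells transiently transfected with multiplexed cis-element reporter units measuring endogenous transcription factor activity; reporter mRNA read 24 h after dosing by RT-PCR, fluorescent labelling, HpaI digestion and capillary electrophoresis. Bidirectional fit against DMSO baseline.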

Measured: outcome

Sequence of Hepatocyte nuclear factor 4-alpha (Homo sapiens) (P41235 whole entry, looked up): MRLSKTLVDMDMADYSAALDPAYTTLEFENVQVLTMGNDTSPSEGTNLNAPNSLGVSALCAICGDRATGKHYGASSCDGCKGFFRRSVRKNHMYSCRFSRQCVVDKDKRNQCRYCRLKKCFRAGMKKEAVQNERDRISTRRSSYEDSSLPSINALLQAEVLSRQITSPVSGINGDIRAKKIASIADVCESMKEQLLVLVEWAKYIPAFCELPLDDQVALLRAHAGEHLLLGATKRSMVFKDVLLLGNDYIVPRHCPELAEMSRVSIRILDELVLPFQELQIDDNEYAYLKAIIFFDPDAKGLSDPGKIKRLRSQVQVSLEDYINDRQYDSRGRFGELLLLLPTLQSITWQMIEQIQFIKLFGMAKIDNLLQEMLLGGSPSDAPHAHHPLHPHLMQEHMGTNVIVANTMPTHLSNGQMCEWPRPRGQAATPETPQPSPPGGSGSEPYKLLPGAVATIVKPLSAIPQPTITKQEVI
Sequence of Retinoic acid receptor alpha (Homo sapiens) (P10276 whole entry, looked up): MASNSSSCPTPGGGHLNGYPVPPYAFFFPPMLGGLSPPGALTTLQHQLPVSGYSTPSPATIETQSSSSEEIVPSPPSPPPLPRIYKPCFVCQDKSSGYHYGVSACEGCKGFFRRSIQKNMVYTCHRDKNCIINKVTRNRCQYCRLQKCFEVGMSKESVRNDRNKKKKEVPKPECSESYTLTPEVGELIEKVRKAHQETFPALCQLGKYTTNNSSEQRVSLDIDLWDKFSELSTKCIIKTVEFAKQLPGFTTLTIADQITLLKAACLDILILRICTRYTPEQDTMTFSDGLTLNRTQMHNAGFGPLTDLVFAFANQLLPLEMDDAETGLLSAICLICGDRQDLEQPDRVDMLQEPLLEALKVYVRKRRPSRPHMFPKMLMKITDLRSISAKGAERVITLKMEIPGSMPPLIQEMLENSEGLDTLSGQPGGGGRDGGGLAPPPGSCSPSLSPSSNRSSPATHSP
Sequence of Hepatocyte nuclear factor 3-beta (Homo sapiens) (Q9Y261 whole entry, looked up): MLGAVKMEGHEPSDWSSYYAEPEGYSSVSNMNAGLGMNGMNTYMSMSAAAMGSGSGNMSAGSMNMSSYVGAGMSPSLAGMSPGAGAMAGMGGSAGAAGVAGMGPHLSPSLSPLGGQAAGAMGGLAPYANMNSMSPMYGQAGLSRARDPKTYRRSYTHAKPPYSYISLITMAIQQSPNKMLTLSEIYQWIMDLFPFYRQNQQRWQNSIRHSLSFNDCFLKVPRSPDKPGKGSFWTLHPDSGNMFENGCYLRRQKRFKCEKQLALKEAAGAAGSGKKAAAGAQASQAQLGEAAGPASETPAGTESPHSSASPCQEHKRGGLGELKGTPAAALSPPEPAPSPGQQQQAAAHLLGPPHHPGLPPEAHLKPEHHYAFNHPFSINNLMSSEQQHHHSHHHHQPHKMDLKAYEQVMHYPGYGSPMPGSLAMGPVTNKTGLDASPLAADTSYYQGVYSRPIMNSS
Sequence of Cellular tumor antigen p53 (Homo sapiens) (P04637 whole entry, looked up): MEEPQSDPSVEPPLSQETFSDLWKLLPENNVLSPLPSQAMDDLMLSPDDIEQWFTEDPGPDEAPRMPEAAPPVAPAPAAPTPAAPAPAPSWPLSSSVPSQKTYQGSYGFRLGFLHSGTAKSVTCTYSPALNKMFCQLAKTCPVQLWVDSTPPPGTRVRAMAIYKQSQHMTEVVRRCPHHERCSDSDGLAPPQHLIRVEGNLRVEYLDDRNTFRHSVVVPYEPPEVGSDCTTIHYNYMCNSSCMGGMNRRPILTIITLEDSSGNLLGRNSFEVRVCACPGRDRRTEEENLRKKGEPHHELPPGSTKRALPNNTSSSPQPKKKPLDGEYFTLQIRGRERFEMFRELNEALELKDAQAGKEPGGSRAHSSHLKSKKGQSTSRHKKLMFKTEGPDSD
Sequence of human Peroxisome Proliferator-activated Receptor alpha (PPARa), PPARA (gene 5465) (Q07869 whole entry, looked up, the tested form may be a part): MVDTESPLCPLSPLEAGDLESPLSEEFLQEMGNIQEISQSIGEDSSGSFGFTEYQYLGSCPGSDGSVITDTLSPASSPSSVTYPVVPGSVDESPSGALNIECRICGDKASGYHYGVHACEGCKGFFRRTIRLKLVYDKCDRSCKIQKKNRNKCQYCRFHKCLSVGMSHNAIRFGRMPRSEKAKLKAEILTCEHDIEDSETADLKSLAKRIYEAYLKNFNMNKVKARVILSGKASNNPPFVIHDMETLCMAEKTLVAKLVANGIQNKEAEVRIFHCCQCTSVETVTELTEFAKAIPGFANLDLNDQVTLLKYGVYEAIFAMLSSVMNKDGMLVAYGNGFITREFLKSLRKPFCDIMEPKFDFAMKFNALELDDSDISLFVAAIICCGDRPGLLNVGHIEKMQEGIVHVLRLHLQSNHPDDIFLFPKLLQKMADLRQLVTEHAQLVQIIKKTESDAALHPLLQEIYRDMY
Sequence of Nuclear respiratory factor 1 (Homo sapiens) (Q16656 whole entry, looked up): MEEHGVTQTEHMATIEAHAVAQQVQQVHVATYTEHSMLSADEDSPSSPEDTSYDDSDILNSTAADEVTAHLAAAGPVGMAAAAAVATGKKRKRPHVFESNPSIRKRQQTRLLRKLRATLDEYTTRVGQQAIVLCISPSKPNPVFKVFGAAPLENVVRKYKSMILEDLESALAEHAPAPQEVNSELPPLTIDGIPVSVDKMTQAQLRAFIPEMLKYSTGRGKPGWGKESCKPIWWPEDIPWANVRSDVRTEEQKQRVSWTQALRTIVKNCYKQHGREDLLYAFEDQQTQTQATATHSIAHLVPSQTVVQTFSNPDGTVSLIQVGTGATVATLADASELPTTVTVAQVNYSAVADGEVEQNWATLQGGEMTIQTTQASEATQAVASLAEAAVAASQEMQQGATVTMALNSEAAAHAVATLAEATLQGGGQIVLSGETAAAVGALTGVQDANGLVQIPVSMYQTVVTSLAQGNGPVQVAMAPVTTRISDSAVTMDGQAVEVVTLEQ
Sequence of human Retinoid X Receptor beta (RXRb), RXRB (gene 6257) (P28702 whole entry, looked up, the tested form may be a part): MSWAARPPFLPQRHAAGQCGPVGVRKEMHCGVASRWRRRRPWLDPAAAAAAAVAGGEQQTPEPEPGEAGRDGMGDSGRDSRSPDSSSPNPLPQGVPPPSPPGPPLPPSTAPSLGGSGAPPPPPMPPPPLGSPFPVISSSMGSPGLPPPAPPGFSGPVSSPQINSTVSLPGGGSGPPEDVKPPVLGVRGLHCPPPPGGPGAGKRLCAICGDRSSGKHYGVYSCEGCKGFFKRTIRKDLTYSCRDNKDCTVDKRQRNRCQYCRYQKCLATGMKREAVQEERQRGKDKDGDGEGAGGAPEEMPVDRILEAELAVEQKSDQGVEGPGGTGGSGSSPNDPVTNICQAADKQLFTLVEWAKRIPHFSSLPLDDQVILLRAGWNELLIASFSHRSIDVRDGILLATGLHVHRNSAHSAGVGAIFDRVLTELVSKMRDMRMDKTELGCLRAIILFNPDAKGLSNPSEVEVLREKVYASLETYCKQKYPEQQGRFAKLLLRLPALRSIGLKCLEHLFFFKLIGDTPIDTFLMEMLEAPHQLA
Sequence of Retinoic acid receptor RXR-alpha (Homo sapiens) (P19793 whole entry, looked up, the tested form may be a part): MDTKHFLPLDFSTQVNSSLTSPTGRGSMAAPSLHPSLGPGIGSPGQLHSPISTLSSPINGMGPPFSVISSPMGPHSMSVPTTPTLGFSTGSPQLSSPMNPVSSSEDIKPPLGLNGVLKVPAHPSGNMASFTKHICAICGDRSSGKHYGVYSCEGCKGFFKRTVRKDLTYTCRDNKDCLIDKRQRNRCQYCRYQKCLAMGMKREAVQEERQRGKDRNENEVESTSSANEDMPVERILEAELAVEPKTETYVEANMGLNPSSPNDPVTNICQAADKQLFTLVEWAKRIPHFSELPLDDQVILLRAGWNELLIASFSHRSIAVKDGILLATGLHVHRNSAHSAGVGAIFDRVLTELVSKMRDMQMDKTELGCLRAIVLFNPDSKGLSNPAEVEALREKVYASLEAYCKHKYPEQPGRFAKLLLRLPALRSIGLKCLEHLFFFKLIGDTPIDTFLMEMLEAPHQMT

O=[N+]([O-])c1ccccc1C(F)(F)F
inactive: [1] | [2] | [3] | [4] | [5] | [6] | [7] | [8] | [9] | [10]

O=C1NC(=O)[C@@H]2CC=CC[C@H]12
not listed: [8] | [19] | [20]
inactive: all other assays above

CC1=CCCC(C)(C)C12CCC(C)O2 (stereo not given)
not listed: [1] | [2] | [3] | [6] | [12] | [18] | [20]
inactive: all other assays above

COC(=O)CCSCCC(=O)OC
inactive: [1] | [2] | [12] | [14] | [3] | [4] | [19] | [15] | [20] | [6]
